{"source": "PubChem BioAssay AID652017", "about": "(The Scripps Research Institute Molecular Screening Center, 2013)", "note": "Screen size: about 370,000 compounds; about 3,800 (1%) were called active. Many of the other results were omitted from the sample, so actives are more common in it than they were. Unmarked numbers belong to inactive results. Rule as the data show it: active = activation above about 7.8%; inactive = the rest."}
{"experiment": "SMARCA2 (BRM) function activators, primary screen, cell-based, luminescence, high throughput (AID 652017);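 also: 0% = vehicle wells and 100% = reference activator wells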", "details": "MG213 cells, MMTV-luciferase reporter, dexamethasone, overnight; at 9.1 µM; active compounds read high"}
{"smiles": "CC(=O)N1CCc2cc(S(=O)(=O)NCCC(=O)N3CCCC3)ccc21", "activation": "-4.7%"}
{"smiles": "COc1cccc(/C=C/C(=O)Nc2ccc3c(c2)OCCO3)c1", "activation": "5.29%"}
{"smiles": "CC(C)CC(=O)Nc1nnc(S(=O)(=O)N(C)c2ccc(Cl)cc2)s1", "activation": "1.27%"}
{"smiles": "CCOc1ccc(N(CC(=O)Nc2c(C)n(C)n(-c3ccccc3)c2=O)S(=O)(=O)c2ccc(Cl)s2)cc1", "activation": "3.83%"}
{"smiles": "Cc1nn(Cc2ccc(F)cc2)c(C)c1NC(=O)c1cccnc1Cl", "activation": "11.7% (active)"}
{"smiles": "O=C(NCCCN1CCCCCC1)c1ccc(N2CCCC2=O)cc1", "activation": "1.14%"}
{"smiles": "O=S1(=O)c2c(cccc2N2CCSCC2)Oc2ccccc2CN1Cc1cn(Cc2ccc(F)cc2)nn1", "activation": "-2.23%"}
{"smiles": "Cc1ccc(Nc2ccccc2N)cc1", "activation": "0.3%"}
{"smiles": "C=CCN1C(=O)[C@H](CC(=O)NCCCN2CCCC2=O)[C@@]2(C(=O)OCC)CCCC=C12", "activation": "-0.89%"}
{"smiles": "COc1ccc(S(=O)(=O)N(C)C)cc1NC(=O)CSc1ncccn1", "activation": "1.65%"}
{"smiles": "CCOC(=O)[C@@]12CN(C(=O)OC(C)(C)C)CC=C1N(Cc1ccc(OC)cc1)C(=O)[C@H]2CC(=O)NCc1ccc(OC)c(OC)c1", "activation": "-2.13%"}
{"smiles": "Cn1sc(=O)c2cc(S(=O)(=O)NC3CC3)ccc21", "activation": "8.34% (active)"}
{"smiles": "O=C(Nc1ccccc1)N1CCN(Cc2nc3ccccc3c(=O)[nH]2)CC1", "activation": "-4.04%"}
{"smiles": "COC(=O)/C=C/C(=O)NCc1ccco1", "activation": "1.96%"}
{"smiles": "CS(=O)(=O)N1CCN(C(=O)CSc2ccccc2)CC1", "activation": "-2.96%"}
{"smiles": "COc1ccc(C(=O)Nc2sc(C)c(C)c2CN2CCOCC2)cc1", "activation": "8.14% (active)"}
{"smiles": "O=C(NCCc1c[nH]c2ccccc12)OCc1cn(-c2c(F)cccc2F)nn1", "activation": "-1.59%"}
{"smiles": "Cc1ccc(S(=O)(=O)CC(=O)Nc2c(C)n(C)n(-c3ccccc3)c2=O)cc1", "activation": "-1.75%"}
{"smiles": "CCC(=O)NC(=Nc1nc2ccccc2s1)NC(=O)CC", "activation": "7.9% (active)"}
{"smiles": "CCOC(=O)[C@]12CCCC=C1N(Cc1ccc(OC)cc1)C(=O)[C@@H]2CC(=O)N1CCOCC1", "activation": "1.91%"}
{"smiles": "O=C(CSc1ccc(-c2cccs2)nn1)Nc1ccccc1F", "activation": "-0.22%"}
{"smiles": "C/C(=N\\NC(=S)NCc1ccccc1)C1CCCCC1", "activation": "1.15%"}
{"smiles": "CC(c1c[nH]c2ccccc12)c1c(-c2ccccc2)n(C)c2ccccc12", "note": "(centres undefined)", "activation": "-5.18%"}
{"smiles": "CC[C@@H](CCC(=O)N(c1ccccc1)c1ccccc1)C1CC1", "activation": "-5.25%"}
{"smiles": "Cc1ccc(Nc2nc(Cl)c(C=O)s2)cc1", "activation": "8.44% (active)"}
{"smiles": "Cc1ccc(NC(=O)Nc2cc(C)nn2-c2ccccc2)cc1", "activation": "-3.87%"}
{"smiles": "CN(C)CC(=O)N[C@@H]1C[C@@H]2O[C@H](CO)CC[C@@H]2O[C@@H]1CCc1ccc(C#Cc2ccccc2)cc1", "activation": "0.56%"}
{"smiles": "Cc1ccc(-n2c(SCC(=O)Nc3cccc4ccccc34)nnc2-c2ccco2)cc1", "activation": "-1.08%"}
{"smiles": "COC(=O)C1CN(CC(C)C)CCS(=O)(=O)N1Cc1ccc(C)cc1", "note": "(centres undefined)", "activation": "-1.21%"}
{"smiles": "COC(=O)c1ccc(/C=C2/C(=O)Oc3ccccc32)cc1", "activation": "10.5% (active)"}
{"smiles": "O=C(Nc1ccc2c(c1)CCC2)c1ccc(Br)s1", "activation": "9.61% (active)"}
{"smiles": "CC(=O)O[C@@]1(C(C)=O)CCC2[C@H]3C=C(C)C4=CC(=O)CC[C@@]4(C)C3CC[C@]21C", "note": "(some centres undefined)", "activation": "-9.82%"}
{"smiles": "O=C(NCc1ccco1)C1CCCN(S(=O)(=O)c2ccc(Cl)s2)C1", "note": "(centres undefined)", "activation": "-1.17%"}
{"smiles": "Cn1c(Cc2cccs2)nnc1SCC(=O)Nc1ccccc1", "activation": "4.18%"}
{"smiles": "O=CNc1cc(-c2ccc(C(=O)N3CCOCC3)cc2)cn2c(-c3ccc(F)cc3)cnc12", "activation": "-2.13%"}
{"smiles": "O=C(c1ccccc1)c1ccc(-c2ccccc2C(=O)NC2CCCCN(Cc3ccc(Cl)cc3)C2=O)cc1", "note": "(centres undefined)", "activation": "-0.95%"}
{"smiles": "Cc1ccnc(Nc2nc3ccccc3s2)n1", "activation": "10.6% (active)"}
{"smiles": "COc1ccc(S(=O)(=O)NC(C)C(=O)N2CCCCCC2)cc1", "note": "(centres undefined)", "activation": "8.03% (active)"}
{"smiles": "CCC(NC(=O)C1C2C=CC3(CN(Cc4ccccc4)C(=O)C13)O2)c1ccccc1", "note": "(centres undefined)", "activation": "-1.92%"}
{"smiles": "COc1cccc(Cn2cc(COC(=O)Nc3ccc(F)cc3)nn2)c1", "activation": "-0.28%"}
{"smiles": "Cc1cc(C(=O)NNC(=S)NC(C)c2ccccc2)cs1", "note": "(centres undefined)", "activation": "-0.96%"}
{"smiles": "Cc1ccccc1NC(=O)COC(=O)c1ccc(Sc2ncn[nH]2)c([N+](=O)[O-])c1", "activation": "-3.59%"}
{"smiles": "COc1ccc(-n2c(SCC(=O)Nc3ccc4cn[nH]c4c3)nnc2-c2cccnc2)cc1", "activation": "6.71%"}
{"smiles": "CC(NCc1ccco1)C(=O)N1CCCCC1", "note": "(centres undefined)", "activation": "-2.78%"}
{"smiles": "CCCn1c(=O)c2ccccc2n2c(SCC(=O)/C(C#N)=C(\\C)N)nnc12", "activation": "9.35% (active)"}
{"smiles": "COc1cccc(C(=O)Oc2cc(C)[nH]c(=O)c2[N+](=O)[O-])c1", "activation": "0.69%"}
{"smiles": "COC(=O)C1CN(CC(C)C)CCS(=O)(=O)N1Cc1ccc(F)cc1", "note": "(centres undefined)", "activation": "1.2%"}
{"smiles": "O=C1Nc2ccccc2OC1CC(=O)N1CCCCCCC1", "note": "(centres undefined)", "activation": "0.95%"}
{"smiles": "CC(CCN1CCC(C(O)(c2ccccc2)c2ccccc2)CC1)Oc1ccc([N+](=O)[O-])cc1Cl", "note": "(centres undefined)", "activation": "5.01%"}
{"smiles": "O=C(CSc1cccc[n+]1[O-])c1ccc(-c2ccccc2)cc1", "activation": "1.84%"}
{"smiles": "CN1C(=O)c2cc(NS(C)(=O)=O)ccc2OC[C@@H]2O[C@@H](CC(=O)NCc3ccc(-c4ccccc4)cc3)CC[C@H]21", "activation": "0.34%"}
{"smiles": "Cc1ccc(-c2nnc(SCC(=O)Nc3ccc(Oc4ccccc4)cc3)n2Cc2ccco2)cc1", "activation": "-4.83%"}
{"smiles": "CCC(C)[C@@H](C(=O)OC)N(CCc1cn(Cc2ccccc2)nn1)S(=O)(=O)c1ccccc1Br", "note": "(some centres undefined)", "activation": "-5.37%"}
{"smiles": "Cc1cc(Cl)ccc1C(=O)C1CCCN(C(=O)c2ccc3c(c2)OCO3)C1", "note": "(centres undefined)", "activation": "0.89%"}
{"smiles": "CCOC(=O)[C@]12CCCC=C1N(Cc1ccc(OC)cc1)C(=O)[C@@H]2CC(=O)NCc1cccs1", "activation": "-2.09%"}
{"smiles": "CC1(C)CC(=O)C=C(NCCCN2CCCC2=O)C1", "activation": "0.48%"}
{"smiles": "COc1ccc(-n2c(SCC(=O)Nc3ccccc3-c3ccccc3)nnc2-c2cccnc2)cc1", "activation": "-4.88%"}
{"smiles": "O=C(NC1CCCC1)C(=O)c1c[nH]c2ccccc12", "activation": "10.3% (active)"}
{"smiles": "Cc1cccc(C(=O)Nc2c(-c3ccc(F)cc3)nc3ncccn23)c1", "activation": "-2.99%"}
{"smiles": "Cc1cc2oc3ccc(NCCC4CCCN4C)cc3c(=O)c2cc1C", "note": "(centres undefined)", "activation": "8.67% (active)"}
{"smiles": "NC(=O)Cc1ccc2sc(-c3ccccc3)nc2c1", "activation": "2.7%"}
{"smiles": "Cc1cccc(NC(=S)N2CCC(c3nc4ccccc4s3)CC2)c1", "activation": "-2.82%"}
{"smiles": "COC(=O)[C@H](C(C)C)N1CCc2nnn(Cc3ccc(C)cc3)c2-c2ccccc2S1(=O)=O", "activation": "-3.89%"}
{"smiles": "CN(C)S(=O)(=O)c1ccc2oc(SCC(=O)Nc3ccccc3F)nc2c1", "activation": "12% (active)"}
{"smiles": "COc1ccc(CCNC(=O)CCNS(=O)(=O)c2cc(Br)cnc2N)cc1OC", "activation": "-1.13%"}
{"smiles": "Cc1ccc(S(=O)(=O)N2CCC(C(=O)N3CCCCCCC3)CC2)cc1", "activation": "-3.84%"}
{"smiles": "Cc1c[nH]c2cccc(-c3ccc(Cl)cc3)c12", "activation": "-2.85%"}
{"smiles": "Cc1ccc(CN2CCCCC(NC(=O)C3CCCCC3)C2=O)cc1", "note": "(centres undefined)", "activation": "-2.16%"}
{"smiles": "COc1ccc(-c2cc(-c3ccc(N)cc3)nc(N)c2C#N)cc1OC", "activation": "8.11% (active)"}
{"smiles": "CCOC(=O)c1csc(NC(=O)C2CCCN(S(=O)(=O)c3ccc(Cl)s3)C2)n1", "note": "(centres undefined)", "activation": "-3.75%"}
{"smiles": "COC(=O)[C@]12C[C@H](CC(=O)NCc3ccccc3)C(=O)N(CCC3=CCCCC3)C1=C[C@H](C(C)C)O[C@@H]2C1CC1", "activation": "0.2%"}
{"smiles": "O=C(C1CCCO1)N(Cc1ccccc1)c1ccccc1", "note": "(centres undefined)", "activation": "-1.33%"}
{"smiles": "COc1ccc(Cl)cc1NC(=O)CN(C)CC(=O)Nc1ccc2c(c1)OCO2", "activation": "-3.2%"}
{"smiles": "CCC1CO/C(=C(\\C(=C(Cl)Cl)N2CCOCC2)[N+](=O)[O-])N1", "note": "(centres undefined)", "activation": "-2.15%"}
{"smiles": "COc1ccc(CN(CCN2CCOCC2)C(=O)c2ccc(C)cc2)cc1OC", "activation": "-0.94%"}
{"smiles": "COc1ccc(OCc2cc(C(=O)N3CCCC3)no2)c2ccccc12", "activation": "5.22%"}
{"smiles": "O=C(CCS(=O)(=O)c1ccccc1)Nc1ccc(Cl)c(Cl)c1", "activation": "1.57%"}
{"smiles": "Cc1cc(C(=O)NN=C/C=C/c2ccco2)n[nH]1", "activation": "-4.94%"}
{"smiles": "COCC(=O)N[C@@H]1C[C@@H]2O[C@@H](CO)CC[C@@H]2O[C@@H]1CCc1ccc(-c2ccccc2)cc1", "activation": "0.63%"}
{"smiles": "COc1ccc2ccccc2c1CNc1nnnn1C", "activation": "-2.94%"}
{"smiles": "CSc1ccc(C#N)cc1NC(=O)c1ccc(Cl)cc1", "activation": "-0.91%"}
{"smiles": "Cc1ccc(S(=O)(=O)NCc2nc3ccccc3c(=O)n2N)cc1", "activation": "-5.01%"}
{"smiles": "C#CCNC(=O)C[C@H]1C[C@@]2(C(=O)OC)C(=C[C@H](C(C)C)O[C@@H]2C2CC2)N(Cc2ccco2)C1=O", "activation": "-5.88%"}
{"smiles": "CCOC(=O)Nc1ccc(NC(=O)OCC)cc1", "activation": "11.1% (active)"}
{"smiles": "CN(C)C(CNC(=O)c1ccc(OCc2cn3ccccc3n2)cc1)c1ccco1", "note": "(centres undefined)", "activation": "11.2% (active)"}
{"smiles": "Cc1nc2ccc(C(=O)N3CCN(C(=O)C(C)(C)C)CC3)cc2n1C1CCCC1", "activation": "-3.37%"}
{"smiles": "Cc1ccnc(NC(=O)C2CCN(S(=O)(=O)c3c(C)c(C)cc(C)c3C)CC2)c1", "activation": "9.5% (active)"}
{"smiles": "C[C@@H]1COc2cccc(N3CCCC3)c2S(=O)(=O)N1C", "activation": "-1.71%"}
{"smiles": "C=CCc1ccc(OCCOc2cccc(/C=N/n3cnnc3)c2)c(OC)c1", "activation": "2.79%"}
